# Assay results as given in the supplement of paper PMC3334620.
# In all, about 33,000 sequences were measured (“E-score (-0.5 to 0.5)”: median about -0.054, highest 2% from about 0.35 on). The full list was thinned out, with the highest values kept by preference.
# Target: T1, Stb5 (UniProt P38699)
# T1 sequence: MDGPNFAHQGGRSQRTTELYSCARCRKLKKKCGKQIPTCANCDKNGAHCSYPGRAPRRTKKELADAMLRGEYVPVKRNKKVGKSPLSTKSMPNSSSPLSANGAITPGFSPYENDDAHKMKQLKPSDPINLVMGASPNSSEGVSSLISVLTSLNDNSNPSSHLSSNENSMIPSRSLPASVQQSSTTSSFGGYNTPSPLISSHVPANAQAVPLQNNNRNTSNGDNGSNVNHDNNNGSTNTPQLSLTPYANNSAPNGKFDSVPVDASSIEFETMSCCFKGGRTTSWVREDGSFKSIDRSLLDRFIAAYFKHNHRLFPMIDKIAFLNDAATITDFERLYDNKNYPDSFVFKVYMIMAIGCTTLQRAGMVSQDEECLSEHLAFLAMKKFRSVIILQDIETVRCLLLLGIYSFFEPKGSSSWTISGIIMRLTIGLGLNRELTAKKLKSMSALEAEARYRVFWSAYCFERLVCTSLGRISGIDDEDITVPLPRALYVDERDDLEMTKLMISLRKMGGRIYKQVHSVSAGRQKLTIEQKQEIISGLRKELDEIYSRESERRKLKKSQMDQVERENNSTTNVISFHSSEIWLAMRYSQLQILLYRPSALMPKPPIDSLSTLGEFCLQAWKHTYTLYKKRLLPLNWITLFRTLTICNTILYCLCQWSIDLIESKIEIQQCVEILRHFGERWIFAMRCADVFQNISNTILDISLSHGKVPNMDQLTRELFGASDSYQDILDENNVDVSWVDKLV
# Experiment: PBM E-score (8-mer binding enrichment) (E-score (-0.5 to 0.5)); higher = stronger / more preferred TF binding
# Details: protein concentration: 200 nM; construct: GST-full length
# Protocol: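 Universal 'all 10-mer' protein binding microarrays (Agilent AMADID 015681) probed with GST-tagged S. cerevisiae TFs (full-length or DBD) made by in vitro transcription/translation (PURExpress), about 100-200 nM. Bound TF was detected with fluorescent anti-GST. Each ungapped 8-mer (which stands for itself and its reverse complement) is scored by the PBM enrichment score (E-score), a modified Wilcoxon-Mann-Whitney statistic from -0.5 to +0.5, computed with the Universal PBM Analysis Suite. Scale: above 0.35 generally sequence-specific binding.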
row,Sequence,PBM E-score
1,AATTACCC,0.0888
2,ATATCCGG,0.294
3,ACCCCCCC,-0.295
4,AGCCATAC,-0.269
5,CTTGACTA,-0.193
6,GCTAGTCC,0.0729
7,AAAGGCCG,0.446
8,CCAACACC,0.119
9,ATACATTC,-0.228
10,AGAATTCG,-0.146
11,CCGTCGTC,0.161
12,ACGGCGAT,0.362
13,CGTCGTAC,0.0941
14,ACAGCACC,0.202
15,ATGGCGAG,-0.242
16,TTTCAAAA,-0.0616
17,AACGGATC,0.16
18,AAATTCAG,-0.221
19,CGGACCAA,0.376
20,GGGTCGTA,0.00669
21,ACGTCGGC,0.27
22,CGCCGACC,0.345
23,GCCTAGGC,-0.0482
24,AGGAGCAC,-0.252
25,ATACCCCG,0.392

row,Sequence,PBM E-score
1,GGGCCGAA,0.175
2,GGTCCGAA,0.328
3,CCATAACG,-0.0562
4,CTTAAACC,-0.0424
5,AAGTAGGT,0.00443
6,AACGCCCG,0.24
7,GAAACCCC,0.353
8,ACTCAAGG,-0.223
9,AGTTCAGC,-0.299
10,GTCGGCAA,0.276
11,AACCGGTG,0.306
12,ACGGCGTA,0.0801
13,CACCGTCA,0.333
14,CGGTCGGC,0.352
15,GCCATTAA,-0.0877
16,AGCACCTC,-0.163
17,ATTCCCGG,0.319
18,AGCTAAAT,0.088
19,TGTATGAA,0.0366
20,CCTCCGGA,0.219
21,AGGTGTTA,0.381
22,AGCGGACG,0.284
23,CGTGTTAC,-0.0374
24,AGGGTTAC,-0.0791
25,GGCGGGAA,0.287

row,Sequence,PBM E-score
1,TCGAAACA,-0.233
2,CATCCCGA,0.1
3,CCTGATCA,-0.0914
4,CGGGGGAA,0.257
5,AATAGAAT,-0.187
6,AGGGTGTA,-0.236
7,AGTCCGTC,0.389
8,CGGTAATC,0.25
9,AGTCAAGC,-0.3
10,CAACCCCC,0.14
11,AACCGCGG,0.347
12,CGGACAAC,0.144
13,AGTCGGCG,0.239
14,ATTACCCG,0.176
15,ATTATCCG,0.359
16,GCCGCCCC,0.388
17,AAAGGTTG,-0.192
18,AATCTCCG,0.423
19,AACACTAA,-0.111
20,GGACCGAC,0.318
21,GGCCGGAC,0.331
22,ACCCCGCG,0.367
23,CACCTGTA,-0.208
24,ACCTTCAA,-0.0982
25,GGCGGTAC,0.361

row,Sequence,PBM E-score
1,CGGAGACA,0.398
2,AGGAGCAT,-0.255
3,ATTATTGG,0.0592
4,AAACCCGA,0.395
5,ATGATGGC,-0.19
6,CCATCTAA,-0.192
7,CCCGTCGA,0.206
8,AGGCGCTA,0.0525
9,CGTGATAA,0.0332
10,CGCGGTAA,0.343
11,CACCAACG,0.0702
12,GCGATTCA,0.00506
13,AGCGGACA,0.393
14,ACTCCGCC,0.384
15,AATCCTAG,-0.0194
16,CTCCGGAG,0.283
17,AAAGTAAG,-0.119
18,AAATTCGA,0.0745
19,GCGGCTAC,0.192
20,CCTGAAGG,-0.14
21,GTCGGAGA,0.373
22,AGCCCCCC,-0.282
23,AGGCGATC,-0.302
24,GCGGCACC,0.353
25,CCCCCCGC,0.068

row,Sequence,PBM E-score
1,GTCCCTGA,-0.284
2,ACGCCATG,-0.293
3,ATGCGGTA,0.243
4,ACCGGCAA,0.241
5,ACGATTAT,0.0316
6,CAGACCGA,0.174
7,CGGAGGTC,0.122
8,GCGCGGAC,0.292
9,TACTCCGA,0.234
10,TACAACCA,-0.0508
11,ACCCGCCC,0.276
12,CGGGTATA,0.403
13,ATAAGGGG,-0.0458
14,ATAGAAGA,-0.05
15,CCGCCGAA,0.347
16,CTAATGCC,0.285
17,AAGCCGTC,0.243
18,ACCGTCGA,0.286
19,CCCGCTAA,0.261
20,ATAATACG,0.153
21,ATCTACAT,-0.193
22,ACGTACCC,0.0314
23,CAACCCCG,0.371
24,GCCTCGCA,-0.0909
25,CCGATGAC,0.301

row,Sequence,PBM E-score
1,AAATCCCA,-0.156
2,AGTCTCCG,0.264
3,ACCCCGGG,0.392
4,AATTGGCC,-0.224
5,CGGGCCTA,0.437
6,TGTGGGAA,-0.16
7,CTGGTGCC,0.0505
8,ATCCCCGC,0.453
9,CGTTTGGC,0.0428
10,GGGGTTAA,0.404
11,CGGACTGA,0.359
12,AGCACCTG,-0.14
13,CGGCGGGA,0.347
14,CGAGCGGC,0.318
15,CCGCGCGA,0.168
16,ACGATTAC,-0.161
17,CACCGAAA,0.305
18,ATGGCAAC,-0.184
19,ATCGGACA,0.332
20,ACAATGAA,-0.0923
21,AGTATTAA,-0.0112
22,CGGGTCTA,0.412
23,CGCTGCCC,-0.0156
24,AAGTACCC,0.0204
25,CGACTCCA,-0.0871

row,Sequence,PBM E-score
1,GGCCTAGA,-0.147
2,TAGCTGCA,-0.191
3,AGGCCGTG,0.212
4,AGACGCCG,0.399
5,ACACCTGT,0.0542
6,AGTACCAG,-0.0537
7,AGCGGCAC,0.355
8,AGCCGGCG,0.248
9,AGGGCGAG,-0.295
10,TAGACCAA,-0.239
11,GTTTGGGA,-0.2
12,GACCACAC,-0.152
13,GCTCCGCA,0.173
14,AGTCCCGC,0.358
15,GGGGACTA,-0.0234
16,GACACCAA,-0.124
17,CATCCCGG,0.134
18,GGGCGCTA,0.0264
19,CCAAGGTA,-0.11
20,ACCTGATA,0.0218
21,CCCGCGGA,0.322
22,CGTCTAAA,-0.027
23,GCCCGCCA,0.284
24,AACGAACC,-0.116
25,AGCGGTGA,0.387

row,Sequence,PBM E-score
1,GTCTTAAA,0.179
2,AAAAAGAA,0.175
3,GACCGGAC,0.387
4,AGCGGCCG,0.252
5,AGAGTGAT,-0.258
6,CATAGAAG,-0.126
7,CGTCCGGA,0.153
8,AATCCCCC,0.127
9,AGGGAATA,0.0674
10,AAAGTATG,-0.172
11,ACCGTGGC,0.0612
12,CATCGACG,0.0157
13,CACCGCAG,0.344
14,GCCCTTAA,0.191
15,ATCACCGC,0.447
16,CGGGACTA,0.451
17,CGCGCATA,0.112
18,CCCGACGA,0.31
19,CCCATGGG,-0.194
20,CCAGAGGG,-0.0691
21,ACGCCGTA,0.204
22,GAGCGGAA,0.308
23,ACGCCTCT,-0.306
24,GGGCATGA,-0.083
25,AACGCCGT,0.437

row,Sequence,PBM E-score
1,AAGCCCCC,0.00224
2,ACGGTCAG,-0.0787
3,GGCAGTAA,0.256
4,AATGAATA,0.0406
5,AGCACGAC,-0.2
6,ATGAGGCA,-0.24
7,ACCTCCAG,-0.188
8,AACGCCGC,0.448
9,CGGATATC,0.193
10,AGGCGATA,-0.0449
11,AAACCGGT,0.304
12,ACCGACAA,0.369
13,AAGCTCCT,-0.165
14,ATTCGCCC,0.125
15,CCGCTCGA,0.328
16,AAAACGGC,0.21
17,TCAGTTCA,-0.229
18,GAACCCGA,0.0501
19,ATACACCC,0.254
